TLR4-MyD88 BLA: inhibitors of TLR4-MyD88 association in cells, primary screen, cell-based, HeLa CL3-4, BLA complementation, FRET ratio | inhibition, % at 8.4 µM | Toll-like receptor 4 (Homo sapiens) + Myeloid differentiation primary response protein … | hit rate 0.18% among 200,000 | HeLa CL3-4 TLR4/MyD88 BLA complementation | AID 861, 2007; in the data active = inhibition above about 25%;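 also: 0% = vehicle and 100% = reference inhibitor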
NTR1 ag: agonists of human NTR1, primary screen, imaging, U2OS cells, beta-arrestin-GFP, high content | NTR1-U2OS beta-arrestin-GFP spot imaging, agonist mode | activation, % at 20 µM | hit rate 0.17% among 330,000;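 active = activation at or above 40% of the spot to cytoplasm intensity ratio, with at least 20 cells analyzed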;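 also: 0% = DMSO without peptide and 100% = 100 nM NTR1 peptide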
Target sequence (P30989 whole entry, looked up): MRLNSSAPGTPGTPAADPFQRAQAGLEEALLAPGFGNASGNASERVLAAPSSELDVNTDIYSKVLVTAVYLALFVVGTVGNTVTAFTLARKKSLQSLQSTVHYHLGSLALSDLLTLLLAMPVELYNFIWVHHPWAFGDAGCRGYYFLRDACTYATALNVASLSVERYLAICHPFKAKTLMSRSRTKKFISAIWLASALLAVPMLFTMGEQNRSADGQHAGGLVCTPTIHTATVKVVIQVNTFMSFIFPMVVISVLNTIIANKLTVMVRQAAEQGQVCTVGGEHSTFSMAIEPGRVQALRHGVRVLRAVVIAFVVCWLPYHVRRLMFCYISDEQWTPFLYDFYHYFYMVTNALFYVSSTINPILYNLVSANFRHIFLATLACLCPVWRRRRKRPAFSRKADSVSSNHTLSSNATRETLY
ABHD5-PLIN5 inh: ABHD5-PLIN5 interaction inhibitors, primary screen, cell lysate, split luciferase complementation, luminescence; Perilipin-5 (Homo sapiens) + 1-acylglycerol-3-phosphate O-acyltransferase ABHD5 (Homo …; Split G. princeps luciferase complementation, 4 h; inhibition, % at 4 µM; hit rate 0.78% among 360,000; AID 602281, 2012;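 active = inhibition above the mean inhibition across every tested compound plus 3 SD, cut at about 22% in these data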;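 also: 0% = DMSO only wells and the 100% control is not disclosed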
TLR9-MyD88 inh: inhibitors of TLR9-MyD88 association in cells, primary screen, cell-based, CHO, BLA complementation, fluorescence. inhibition, % at 4.98 µM. Toll-like receptor 9 (Homo sapiens) + Myeloid differentiation primary response protein …. hit rate 0.21% among 340,000. CCF4 FRET ratio. AID 504734, 2011;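 active = inhibition above the mean over all tested compounds plus 3 SD, cut at about 21% in these data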;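 also: 0% = DMSO only wells and 100% = clavulanate BLA inhibitor control wells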
NOD2-RIPK2 inh: NOD2-RIPK2 binding disruptors in cells, primary screen, fluorescence, CHO cells, BLA complementation; hit rate 0.38% among 360,000; CCF4 ratio; inhibition, % at 4.98 µM; Receptor-interacting serine/threonine-protein kinase 2 (Homo sapiens), O43353; in the data active = inhibition above about 21%;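 also: 0% = vehicle only and 100% = reference blocker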
Beta2AR agonist: beta2AR agonists driving receptor internalization, primary screen, cell-based, FAP fluorogen, flow cytometry; hit rate 0.43% among 340,000; Am2.2-beta2AR cells; response, % (test concentration not listed); Beta-2 adrenergic receptor (Homo sapiens), P07550;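 active = response above a set limit, near 3 SD of response in nonfluorescent compounds, cut at about 42% in these data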
ABHD5 PLIN5 conf: ABHD5-PLIN5 interaction inhibitors, confirmation, biochemical, luminescence; shares compounds with ABHD5-PLIN5 inh; inhibition, % at 4 µM; hit rate 67% among 2,200; AID 651612, 2012; in the data active = inhibition above about 23%;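 also: 0% = DMSO vehicle wells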
HNF4 counter: HNF4 dimerization inhibitors, counter-screen for ABHD5-PLIN5 interaction inhibitor project, biochemical, split-luciferase complementation, luminescence | shares compounds with ABHD5-PLIN5 inh | inhibition, % at 4 µM | hit rate 77% among 2,200 | AID 651674, 2012;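 active = mean inhibition across replicate wells exceeding the computed hit threshold, cut at about 13% in these data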;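 also: light from luciferase halves that rejoin when HNF4 fusion proteins dimerize; 0% = DMSO only wells and the 100% control is not given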
* hit, by the source's call; / = no result given. The list is not random: actives were taken first. Their share in the collection is about 1.5%.

SMILES | TLR4-MyD88 BLA | NTR1 ag | ABHD5-PLIN5 inh | TLR9-MyD88 inh | NOD2-RIPK2 inh | Beta2AR agonist | ABHD5 PLIN5 conf | HNF4 counter
CCN(CC)c1ncnc2c1ncn2[C@H]1CN(Cc2ccccc2)C[C@@H](CO)O1 | / | / | 2 | / | -2 | / | / | /
Cc1ccc(C(=O)/C=C/c2cc(Br)cc(Br)c2O)o1 | / | 6 | 30* | 9 | 12 | 16 | 59* | 25*
Cc1cc(NC(=O)CS(=O)(=O)c2cn(Cc3cccc(C(F)(F)F)c3)c3ccccc23)no1 | / | / | -7 | / | 0 | / | / | /
Nc1ncnc2c1ccn2[C@H]1CN(Cc2ccc(Cl)cc2)C[C@@H](CO)O1 | / | / | 0 | / | -3 | / | / | /
COc1cc(CNCc2ccccn2)ccc1OCc1ccc(Cl)cc1Cl | 9 | -1 | 25* | 3 | 17 | 29 | 7 | 7
COc1ccc(CCNC(=O)CN(c2cccc([N+](=O)[O-])c2)S(C)(=O)=O)cc1OC | -19 | 1 | 82* | 0 | -9 | 0 | 7 | 5
Cc1ccc2nc(Cl)c(/C=C/C(=O)c3ccco3)cc2c1 | / | 8 | 24* | -2 | 1 | 8 | 92* | 86*
CN1CCS/C1=C/C=C1/SC(=S)N(Cc2ccccc2)C1=O | 12 | / | 25* | 6 | -6 | -100 | 22* | 18*
Cc1ccc2cc(/C=C/C(=O)c3ccco3)c(Cl)nc2c1 | / | 28 | 45* | / | 7 | 56* | 96* | 99*
COc1cc(O)c(C(=O)/C=C/c2ccccc2)c(OC)c1 | / | 15 | 27* | -13 | 4 | 3 | 50* | 44*
CCOC(=O)[C@]12CCCC=C1N(Cc1ccco1)C(=O)[C@H](CC(=O)NCc1cccs1)C2 | / | / | 14 | / | 1 | / | / | /
CC(C)(C)Nc1nc(Cl)nc(N(C#N)CN2C(=O)c3ccccc3S2(=O)=O)n1 | 19 | 13 | 33* | 1 | 9 | 45* | 30* | 24*
Nc1sccc1C(=O)NCc1ccccc1 | / | / | 36* | / | 8 | / | 14 | 49*
CCOC(=O)[C@]12CCC=C1N(Cc1ccc3c(c1)OCO3)C(=O)[C@H](CC(=O)NCCC(C)C)C2 | / | / | -5 | / | -4 | / | / | /
Cc1ccc(-c2csc(Nc3ccc(S(N)(=O)=O)cc3)n2)o1 | 7 | 1 | 32* | 2 | -5 | 3 | 65* | 100*
Cc1ccc(CN2CC(N3CCN(CC4CC4)CC3)CS2(=O)=O)cc1 (centres undefined) | / | / | -12 | / | 6 | / | / | /
CC1CCN(S(=O)(=O)c2ccc(NC(=O)Cn3nnc(-c4ccccc4)n3)cc2)CC1 | 3 | 17 | 26* | 11 | 1 | 5 | 53* | -1
COc1ccccc1CNc1nc(Nc2cccc(-c3cnco3)c2)c2sccc2n1 | / | / | 8 | / | -2 | / | / | /
Cc1ccccc1-c1cc2nc(NCc3ccc(N(C)C)cc3)n(C)c(=O)c2s1 | / | / | -7 | / | 9 | / | / | /
COC(C[C@@H]1O[C@H]1C(=O)COCc1ccccc1)OC | / | 0 | 31* | -1 | 0 | 2 | 6 | 1
CC(C)CC(=NNC(=O)c1ccncc1)c1cc(Cl)ccc1O | / | / | 3 | 20 | -5 | 14 | / | /
COc1ccccc1-c1ncn(Cc2cccc(-c3ccccc3)c2)c1-c1cc(C)cc(C)c1 | / | / | -7 | / | -15 | / | / | /
COC(=O)c1ccc2nc(-c3ccc(F)cc3)c(Cc3cccc(F)c3)n2c1 | / | / | -7 | / | -5 | / | / | /
CCCCn1c(=NC(=O)c2ccco2)c(C(=O)OCC)cc2c(=O)n3cccc(C)c3nc21 | / | 10 | 37* | 0 | -12 | 13 | 10 | 14*
CC(=O)Nc1ccc(S(=O)(=O)N2c3ccc(F)cc3CCC2C)cc1 (centres undefined) | / | 0 | 27* | -2 | -5 | 15 | 46* | 5

Compound activity deposited in PubChem by several laboratories.
